Assay results reported in the supplement of paper PMC12636033.
± gives the standard deviation of the averaged measurements. Whole data set: some 33,000 sequences, median “E-score (rank enrichment, -0.5 to 0.5)” near -0.0068, cut for the highest 2% near 0.24. Shown is part of a subset that was picked to be rich in the highest values.

Tested on: muMax20 (Max(13-93) K31hArg/K57hArg, M65Nle)
Assay: PBM 8-mer E-score (E-score (rank enrichment, -0.5 to 0.5)); higher = stronger preferential binding
Protocol: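 Protein binding microarray (universal PBM chip covering all 10-mers in fixed probe flanks) with chemically synthesized human Max(13-93) bHLH-LZ analogs (not full-length Max) bearing noncanonical residues (hArg, Tha, Aib, Nle at 65) and aromatic Cys staples. Read-out per 8-mer (and its reverse complement): E-score (rank-based enrichment, -0.5 to 0.5) and Z-score of median probe intensity.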

| Sequence | PBM 8-mer E-score |
| --- | --- |
| GGGGCGAA | 0.0451 ± 0.035 |
| GATCCCGA | -0.329 ± 0.0063 |
| AATACAAA | 0.343 ± 0.042 |
| GTCCTGAA | -0.111 ± 0.053 |
| CCGGACAC | -0.238 ± 0.079 |
| GGTGAAGA | -0.0661 ± 0.032 |
| CCCCAGTA | 0.0363 ± 0.019 |
| CGGCCACC | -0.305 ± 0.094 |
| ACACATAA | 0.265 ± 0.041 |
| CCGCGACA | -0.0992 ± 0.1 |
| ACGTGTTG | 0.299 ± 0.081 |
| AACAAATA | 0.24 ± 0.0093 |
| AAGATACA | 0.316 ± 0.024 |
| AGCTCCCC | -0.0268 ± 0.092 |
| GAAAAAAA | 0.255 ± 0.013 |
| CATTTCAA | 0.217 ± 0.053 |
| AAACGAGA | 0.18 ± 0.13 |
| ATTAAACC | 0.164 ± 0.03 |
| AGCCTGCA | 0.0231 ± 0.12 |
| CCCACGGA | -0.0746 ± 0.039 |
| GCCAAGAA | 0.106 ± 0.011 |
| CTAACGCC | -0.0238 ± 0.038 |

| Sequence | PBM 8-mer E-score |
| --- | --- |
| ATGACACG | 0.238 ± 0.041 |
| GAAGAGTC | 0.089 ± 0.11 |
| GATGTGTA | 0.17 ± 0.024 |
| AAACATAG | 0.126 ± 0.018 |
| ATTATTTG | 0.212 ± 0.051 |
| CAACGGCC | -0.206 ± 0.059 |
| CAATGTGA | 0.148 ± 0.0073 |
| CAATTGTG | 0.0641 ± 0.093 |
| AAATACAG | 0.209 ± 0.07 |
| GGAAAGGA | -0.246 ± 0.099 |
| AATGCAAG | 0.0709 ± 0.08 |
| ACGTGACC | 0.302 ± 0.02 |
| ACATGTCT | 0.183 ± 0.035 |
| ATAAATAA | 0.231 ± 0.0076 |
| GTTTCCTA | 0.307 ± 0.033 |
| GGTAAGAA | 0.0527 ± 0.1 |
| ATAATTAT | 0.276 ± 0.0028 |
| AAACACGT | 0.342 ± 0.016 |
| GTATAAAC | 0.137 ± 0.05 |
| CCTCGTTA | -0.00353 ± 0.0057 |
| AGGTCTGA | -0.112 ± 0.11 |
| TCAATACA | 0.18862 ± 0.00013 |

| Sequence | PBM 8-mer E-score |
| --- | --- |
| ATTATGTC | 0.066 ± 0.23 |
| ATGCAACG | 0.251 ± 0.079 |
| ACGACTCA | -0.0769 ± 0.055 |
| ATATATAT | 0.155 ± 0.016 |
| ACACATCT | 0.11 ± 0.072 |
| ATCACATA | 0.168 ± 0.048 |
| AGCATTAA | 0.232 ± 0.0024 |
| ACGTGACT | 0.234 ± 0.088 |
| ACGTGTGC | 0.297 ± 0.087 |
| CTACGTGA | -0.0185 ± 0.092 |
| AACACGCG | 0.202 ± 0.042 |
| CTAGTAAA | 0.0505 ± 0.014 |
| AAACCCCG | 0.193 ± 0.062 |
| TTGTAAAA | 0.24 ± 0.053 |
| GCAGGTCA | -0.191 ± 0.0023 |
| GGTCCAAC | -0.234 ± 0.16 |
| GAGCATGC | 0.217 ± 0.12 |
| ATTAATTC | 0.219 ± 0.0076 |
| AAAAGTAC | 0.184 ± 0.042 |
| CGTAAATA | 0.0359 ± 0.08 |
| CCCACGCA | -0.043 ± 0.11 |
| AAGCGAAC | -0.038 ± 0.12 |

| Sequence | PBM 8-mer E-score |
| --- | --- |
| CAATAATA | 0.304 ± 0.0083 |
| CCACGCGA | 0.0738 ± 0.016 |
| AGCATTAC | -0.0675 ± 0.077 |
| GTATAATA | 0.247 ± 0.093 |
| GTCGGACA | -0.2 ± 0.096 |
| CTACTACA | 0.146 ± 0.08 |
| ATCGTAAG | 0.00053 ± 0.19 |
| AACGGCCG | -0.0126 ± 0.14 |
| GCACGTCC | -0.0223 ± 0.063 |
| CAATACCA | 0.149 ± 0.042 |
| ACGGTGTG | -0.143 ± 0.056 |
| AGTGTGTG | 0.0857 ± 0.065 |
| CGGTTTTC | 0.00594 ± 0.054 |
| CATAGGTC | -0.0151 ± 0.052 |
| ACATGTAC | 0.286 ± 0.021 |
| ACACGTAG | 0.0342 ± 0.052 |
| TAACGAGA | 0.263 ± 0.054 |
| ATAATTAA | 0.175 ± 0.05 |
| ATGTAGAA | 0.264 ± 0.0091 |
| AAGTATAA | 0.215 ± 0.033 |
| ACAACCAC | 0.033 ± 0.02 |
